# Bioassay records as filed in PubChem BioAssay.
# IP6K1 inh: Primary qHTS assay for small molecule inhibitors of Inositol hexaphosphate kinase 1 (IP6K1); Inositol hexakisphosphate kinase 1 (Homo sapiens), Q92551; IP6K1 kinase, ADP-Glo luminescence, 2 h; hits give low values; activity change, % (series mostly up to about 58 µM); actives 0.81% (n = 140,000); AID 1645851, 2021; in the data active = activity change below about -25%; note: % is set by controls: 0 for no effect and ±100 for the full control effect
#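 ADP-Glo luminescence measures ADP made by human IP6K1 during a 2 h RT reaction with ATP/IP6 (mix at 1.3 mM/130 uM); top library doses 57.5 and 19.1 uM final.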
# KDM5B inhibitor: Primary screen for KDM5B Histone Demethylases FDH-coupled qHTS; actives 2.6% (n = 220,000); Lysine-specific demethylase 5B (Homo sapiens), Q9UGL1; KDM5B demethylase, FDH-coupled NADH fluorescence (FDH is formaldehyde dehydrogenase); Potency, µM (titrated, usually from 57.7 µM), actives largely listed as inhibitors; note: potency is the fitted concentration of half-maximal effect; 0% is about no effect; nearly all actives have a fitted effect of over 70% in size
#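 Coupled FDH/NAD⁺ fluorescence readout. KDM5BΔAP 200 nM final; compound titration, 10 min RT preincubation; substrate mix 12.5 µM H3K4me3, 25 µM 2-OG, 50 µM Fe(II), 100 µM ascorbate, 0.25 mM NAD⁺, 0.25 U/mL FDH; ΔRFU over 30 min.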
# HEK293 viab: GF-AFC viability counterscreen for inhibitors of alpha-synuclein gene (SNCA) expression | Potency, µM (doses to about 57.1 µM), without a hit: at the top dose activity change, negative = cytotoxicity, actives largely listed as cytotoxic | actives 0.12% (n = 150,000) | HEK-293-SNCA-luc viability, GF-AFC fluorescence, 24 h;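 note: potency is the fitted concentration of half-maximal effect; 0% = DMSO-treated cells and -100% = medium-only wells without cells; nearly all actives have a fitted effect of over 30% in size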
#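 Cytotoxicity counterscreen: after 24 h compound treatment of genome-edited SNCA-luciferase HEK-293 cells, live-cell protease substrate GF-AFC read by fluorescence after 30 min; activity scaled between DMSO (0%) and medium-only (-100%), curves Hill-fitted.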
# SNCA expr inhib: Primary qHTS assay for inhibitors of alpha-synuclein gene (SNCA) expression; HEK-293 SNCA-luciferase knock-in, luminescence, 24 h; Potency, µM (series often up to 57.2 µM), inactives show at the highest dose activity change, negative = inhibition, most hits filed as inhibitors; actives 0.17% (n = 140,000);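 note: potency is the fitted concentration of half-maximal effect; plate controls were DMSO cells for no effect and cell-free wells for full effect; nearly all actives have a fitted effect of over 45% in size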
# IP6K1 conf: Confirmatory qHTS assay for small molecule inhibitors of Inositol hexaphosphate kinase 1 (IP6K1); shares compounds with IP6K1 inh; recombinant IP6K1 kinase, ADP-Glo luminescence, 2 h; Potency, µM (highest dose often 49 µM), inactives show at the top dose activity change, negative = inhibition, most hits filed as inhibitors; actives 13% (n = 1,200); AID 1645852, 2021; note: potency is the fitted concentration of half-maximal effect; % is set by controls: 0 for no effect and ±100 for the full control effect; nearly all actives have a fitted effect of over 65% in size
# Active calls of the source: *; i = inactive; ? = inconclusive; / = no result given; [ ] = another dose, or the depositor's remark. Rows were chosen to be rich in hits. Some 2.9% of all compounds tested hit in one or more screens of this group. Unless noted, calls come from the whole dose curve; as a rule, active = well fitted curve in the direction sought with a large enough effect; inconclusive = small, poorly fitted or top-dose-only effect, or another doubt; inactive = no such curve, though single readings can be large; an effect the other way counts as inactive or inconclusive.
SMILES,IP6K1 inh,KDM5B inhibitor,HEK293 viab,SNCA expr inhib,IP6K1 conf
CCn1cc(S(=O)(=O)NCCc2ncc(C)n2C2CCC2)cn1,-4,i,-8%,-15%,/
COc1cccc(-c2nc(SCc3ccc(C)cc3)n3[nH]c(=O)cc3n2)c1,31,i,9%,32%,/
Cc1c(C)c2ccc(OCC(=O)c3ccccc3)c(C)c2oc1=O,/,i,/,/,/
CCOc1ccc(CNC(=O)C(C)n2ncn3cccc3c2=O)cc1 (centres undefined),-27*,i,5%,-11%,-11%
Cc1ccc(-n2ncc(C(=O)NCc3cccs3)c2C2CCN(C(=O)OC(C)(C)C)CC2)cc1C,22,i,?,?,/
CC(C)c1ccc(OCc2cc(=O)n3c(-c4ccccc4)csc3n2)cc1,-31*,?,-14%,32%,-7%
Cc1c(-c2ccccc2)[nH]c2c(CNC(=O)C3=NN(C)C(=O)CC3)cc(Cl)cc12,-10,i,-23%,20%,/
CC(C)NC(=O)NC[C@H]1O[C@@H](CC(=O)N2CCN(c3ccccc3)CC2)[C@H](O)[C@@H]1O,-4,i,5%[87.6 µM],?,/
CNC(=O)C1CCN(C(=O)c2ccc(-c3cccs3)cc2)CC1,-6,/,/,/,/
Cc1nc2cc(-c3cccc(F)c3)nn2c(C)c1CCC(=O)NCCc1ccccc1,-8,?,-1%,13%,/
CC(=O)Nc1cccc(-c2nnc(SCC(=O)c3cc([N+](=O)[O-])ccc3Cl)o2)c1,-31*,?,?,-6%,?
COc1ccc(S(=O)(=O)N2C[C@@H]3C[C@H](C2)c2ccc(NS(=O)(=O)c4cccc(F)c4)c(=O)n2C3)cc1,-9,i,-10%,5%,/
O=C(NCCn1ccn2nc(-c3ccc(F)cc3)cc2c1=O)c1ccoc1,1,?,-6%,109%,/
CCCN1C(C(=O)c2ccccc2)=C(OC(=O)COc2ccccc2)c2ccccc2S1(=O)=O,-28*,?,?,?,?
CCN1CCN(C(c2ccc(F)cc2)c2sc3nc(-c4ccco4)nn3c2O)CC1 (centres undefined),-29*,i,?,46%,?
O=S(=O)(NCc1ccc(F)cc1)c1ccc(N2CCCCS2(=O)=O)cc1,-32*,i,3%,-17%,16%
CCN1C(C(=O)c2ccccc2)=C(OC(=O)COc2ccc(OC)cc2)c2ccccc2S1(=O)=O,-34*,?,-23%,?,-12%
Cc1ccc(NC(=O)Cn2cnc3c2c(=O)n(C)c(=O)n3C)c(Cl)c1,/,i,/,/,/
COCCN1Cc2ccc(NCc3ccccc3)nc2C(C)(C(=O)Nc2ccc(F)cc2)C1 (centres undefined),8,?,-21%,?,/
COc1ccc(C(C)=O)cc1CS(=O)(=O)Cc1ccccc1F,/,i,/,/,/
CC1CCCN1c1ncnc2c1CN(C1CCC1)C(=O)CN2C (centres undefined),-2,i,6%[87.6 µM],-10%[87.6 µM],/
C=C(C)c1cccc(C(C)(C)NC(=O)NCC2(C)CC(NC(=O)NC(C)(C)c3cccc(C(=C)C)c3)CC(C)(C)C2)c1 (centres undefined),/,i,/,/,/
COc1ccc2[nH]c3c(c2c1)CCN(C)C31CCN(C(=O)c2ccc(OC)nc2)CC1,3,i,-5%[12.5 µM],4%,/
COc1ccccc1-c1cc(C(=O)O)c2cc(C)cc(C)c2n1,/,i,/,/,/
CCN(CC)C(=O)c1ccc(Nc2nc(OCC3CCCCC3)c3[nH]cnc3n2)cc1,-41*,/,-25%,/,10µM*
O=C(c1n[nH]c2ccccc12)N1CCC(c2nc(CCOCC3CC3)no2)C1 (centres undefined),2,i,-11%[12.5 µM],66%,/
COc1cccc(CNc2ncc(-c3ccc(Br)cc3)n2C)c1,-35*,?,-8%,29%,?
O=C(COc1ccccc1)NCCn1cccc1-c1nc(-c2ccc3c(c2)OCO3)no1,14,?,-11%,64%,/
CC(C)(C)c1ccc(CSC2=Nc3ccccc3C3=NC(CC(=O)NCc4cccs4)C(=O)N23)cc1 (centres undefined),-26*,?,-9%,-10%,42%
CN(C)c1cc(=O)c2ccnc(-c3cccc(CO)c3)c2o1,-25*,i,-2%[87.6 µM],-20%[87.6 µM],-3%[92.2 µM]
